Measured values reported in PubChem BioAssay (NCI).
The panel holds about 79,000 compounds, 15% with a hit somewhere; the sample as a whole holds those more often. The source made the active and inactive calls. No stated cut-off is given here; in the data, active means growth inhibition above about 70%; inactive means the rest.

Tests used:
[1] = NCI Yeast Anticancer Drug Screen. Data for the rad50 strain (AID 155);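 further: 0% = growth of vehicle-only cultures of the same strain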; conditions: S. cerevisiae rad50 strain growth inhibition, stronger effect = higher value
In short: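 Vehicle-treated cultures provide the reference for the growth inhibition reported for compound-exposed, repair-deficient yeast.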

[2] = NCI Yeast Anticancer Drug Screen. Data for the mec2-1 strain (AID 157); conditions: S. cerevisiae mec2-1 strain, stronger effect = higher value
In short: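 Yeast mec2-1 mutant treated with compound. Readout: growth inhibition vs vehicle controls.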

[3] = NCI Yeast Anticancer Drug Screen. Data for the sgs1 mgt1 strain (AID 161);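 further: 0% = growth of cultures given vehicle only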; conditions: S. cerevisiae sgs1 mgt1 strain, stronger effect = higher value
In short: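 Genetically altered yeast, compound exposure, growth inhibition relative to vehicle.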

[4] = NCI Yeast Anticancer Drug Screen. Data for the cln2 rad14 strain (AID 165);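 further: 0% = growth equal to vehicle treated cultures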; conditions: S. cerevisiae cln2 rad14 strain, stronger effect = higher value
In short: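 cln2 rad14 yeast strain; compound exposure; growth inhibition read vs vehicle controls.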

[5] = NCI Yeast Anticancer Drug Screen. Data for the bub3 strain (AID 167); conditions: S. cerevisiae bub3 mutant strain, stronger effect = higher value
In short: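 Mutant yeast screening strain plus compound; vehicle-treated cultures serve as the 0% inhibition reference.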

[6] = NCI Yeast Anticancer Drug Screen. Data for the mlh1 rad18 strain (AID 175); conditions: S. cerevisiae mlh1 rad18 strain growth inhibition, stronger effect = higher value
In short: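 Yeast w/ defined DNA-repair lesions; compound exposure; growth vs vehicle controls → % inhibition.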

[7] = at 5.0 µM (retest, dose inferred, filed as 0.5)
[8] = at 50.0 µM (retest, dose inferred, filed as 5.0)

Measured: growth inhibition

O=S(=O)(c1cc(Cl)ccc1Cl)N1CCc2ccccc2C1
inactive: [1]; [7] 14% | [1]; [8] 3% | [1]; at 50.0 µM 16.1% | [2]; [7] -28% | [2]; [8] -13% | [2]; at 50.0 µM -25.6% | [3]; [7] -1% | [3]; [8] 12% | [3]; at 50.0 µM 25.6% | [4]; [7] -1% | [4]; [8] 15% | [4]; at 50.0 µM -11.4% | [5]; [7] 18% | [5]; [8] 12% | [5]; at 50.0 µM 5% | [6]; [7] -17% | [6]; [8] -31% | [6]; at 50.0 µM -9.85%

CCC(=O)NC1=C(Cl)C(=O)c2ccccc2C1=O
active: [1]; [7] 99% | [1]; [8] 99% | [1]; at 50.0 µM 99.2% | [2]; [7] 100% | [2]; [8] 99% | [2]; at 50.0 µM 98.2% | [3]; [7] 100% | [3]; [8] 100% | [3]; at 50.0 µM 98.2% | [4]; [7] 99% | [4]; [8] 100% | [4]; at 50.0 µM 86.2% | [5]; [7] 99% | [5]; [8] 99% | [5]; at 50.0 µM 98.9% | [6]; [7] 99% | [6]; [8] 99% | [6]; at 50.0 µM 98.5%

CCN(CC)CCNc1c(OC)cc(C)c2sc3ccccc3c(=O)c12
active: [1]; [8] 75% | [1]; at 50.0 µM 81.2% | [3]; at 50.0 µM 82.8% | [6]; [8] 86% | [6]; at 50.0 µM 94%
inactive: [1]; [7] 8% | [2]; [7] 6% | [2]; [8] -1% | [2]; at 50.0 µM 39.5% | [3]; [7] 0% | [3]; [8] 66% | [4]; [7] 1% | [4]; [8] 39% | [4]; at 50.0 µM 33.1% | [5]; [7] 1% | [5]; [8] 33% | [5]; at 50.0 µM 57% | [6]; [7] 4%

CC(C(=O)NN)C(O)C(C)(C)O (stereo not given)
inactive: [1]; [7] 3% | [1]; [8] -5% | [1]; at 50.0 µM 58.7% | [2]; [7] -5% | [2]; [8] -10% | [2]; at 50.0 µM 3.8% | [3]; [7] 1% | [3]; [8] 3% | [3]; at 50.0 µM -7.4% | [4]; [7] 1% | [4]; [8] -9% | [4]; at 50.0 µM -47.5% | [5]; [7] -2% | [5]; [8] 1% | [5]; at 50.0 µM -5.85% | [6]; [7] 7% | [6]; [8] 4% | [6]; at 50.0 µM 6.05%

CN(C)/N=N/c1nc(Cc2ccccc2)[nH]c1C(N)=O
active: [1]; [7] 98% | [1]; [8] 98% | [1]; at 50.0 µM 98.5% | [2]; [8] 99% | [2]; at 50.0 µM 94.6% | [3]; [8] 99% | [3]; at 50.0 µM 99.2% | [4]; [8] 99% | [4]; at 50.0 µM 92.9% | [5]; [8] 99% | [5]; at 50.0 µM 96.5% | [6]; [7] 99% | [6]; [8] 99% | [6]; at 50.0 µM 98.8%
inactive: [2]; [7] 16% | [3]; [7] 38% | [4]; [7] 29% | [5]; [7] 67%

CCOc1c(N=Nc2ccc(OC)cc2)c(-c2ccccc2)nn1C(N)=S
active: [3]; [8] 73% | [5]; [8] 71% | [5]; at 50.0 µM 70.2%
inactive: [1]; [7] 4% | [1]; [8] 36% | [1]; at 50.0 µM 12.3% | [2]; [7] -2% | [2]; [8] 34% | [2]; at 50.0 µM 38% | [3]; [7] 10% | [3]; at 50.0 µM 25.8% | [4]; [7] 6% | [4]; [8] 9% | [4]; at 50.0 µM 3.1% | [5]; [7] 3% | [6]; [7] 0% | [6]; [8] 27% | [6]; at 50.0 µM 23.9%

COc1cc(-c2oc(C=Nc3ccccc3)c([N+](=O)[O-])c2-c2ccc(O)c(OC)c2)ccc1O
active: [3]; [8] 74% | [4]; [8] 74% | [5]; [8] 91%
inactive: [1]; [7] 22% | [1]; [8] 32% | [1]; at 50.0 µM 34.1% | [2]; [7] 19% | [2]; [8] 38% | [2]; at 50.0 µM -7.5% | [3]; [7] -14% | [3]; at 50.0 µM 31.4% | [4]; [7] 7% | [4]; at 50.0 µM -18.1% | [5]; [7] 5% | [5]; at 50.0 µM -16.8% | [6]; [7] 25% | [6]; [8] 61% | [6]; at 50.0 µM 1.65%

O=S(=O)(CC(Br)Br)c1ccccc1
inactive: [1]; [7] 13% | [2]; [7] 18% | [3]; [7] 3% | [3]; at 50.0 µM 41% | [4]; [7] 7% | [5]; [7] 34% | [6]; [7] 11% | [6]; at 50.0 µM 30.9%
active: [1]; [8] 99% | [1]; at 50.0 µM 99.5% | [2]; [8] 100% | [2]; at 50.0 µM 98.5% | [3]; [8] 99% | [4]; [8] 99% | [4]; at 50.0 µM 74.8% | [5]; [8] 99% | [5]; at 50.0 µM 99.5% | [6]; [8] 99%

O=C(O)c1cccc2c1Oc1c(cccc1C(=O)O)S2
active: [1]; at 50.0 µM 98.3% | [2]; at 50.0 µM 98.2% | [3]; at 50.0 µM 98.3% | [4]; at 50.0 µM 98.2% | [5]; at 50.0 µM 98.8% | [6]; at 50.0 µM 98.5%
inactive: [1]; [7] 3% | [1]; [8] 1% | [2]; [7] 0% | [2]; [8] 9% | [3]; [7] 0% | [3]; [8] 3% | [4]; [7] 2% | [4]; [8] 6% | [5]; [7] 1% | [5]; [8] 1% | [6]; [7] 2% | [6]; [8] -2%

NCC(CS)C(=O)NC(CS)C(=O)NC(CS)C(=O)NCCNc1ccc(NCCNC(=O)C(CS)NC(=O)C(CS)NC(=O)C(CN)CS)c2c1C(=O)c1c(O)ccc(O)c1C2=O (stereo not given)
inactive: [1]; at 50.0 µM 61.1% | [2]; [7] 34% | [3]; [7] 36% | [4]; [7] 23% | [4]; at 50.0 µM 65.7% | [5]; [7] 36% | [5]; [8] 58% | [5]; at 50.0 µM 65% | [6]; [7] 40% | [6]; at 50.0 µM 53.9%
active: [1]; [7] 80% | [1]; [8] 78% | [2]; [8] 85% | [2]; at 50.0 µM 70.8% | [3]; [8] 82% | [3]; at 50.0 µM 72% | [4]; [8] 84% | [6]; [8] 75%
